Results published in PubChem BioAssay (EPA / NIEHS).
Several values for one entry are separate records, joined by “and”; a condition that tells them apart may be missing. Identical values can stand only once. Where a structure was tested more than once in an assay, its records may differ in their call. Activity calls are given as the source filed them. How the source made its calls: active means hit-call score of the fitted dose curve at least 0.9, where 1 is the maximum; inactive means score below 0.9.

What was measured:
[1] = APR_HepG2_CellLoss_72hr: Apredica 72-hour HepG2 Assay for Cell Loss (AID 2282915); conditions: high-content imaging
Method in brief: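 HepG2 cells were exposed for 72 hr to compounds at 0.39–200 uM (ten concentrations, duplicate) in 0.5% v/v final DMSO. Nuclei were stained with Hoechst 33342 after 3.7% formaldehyde fixation, imaged at 20x, and counted; fits bidirectional versus DMSO.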

[2] = APR_HepG2_P-H2AX_72hr: Apredica 72-hour HepG2 Assay for H2AX Phosphorylation (AID 2282916); conditions: imaging, actives raise or lower the signal;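 further: phospho-histone H2A.x immunostain intensity per cell marking DNA damage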
Method in brief: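 HepG2 human liver cells were exposed for 72 hr to compounds at 0.39–200 uM (10 concentrations, duplicate per plate) in 0.5% v/v DMSO. Fixed, permeabilized cells were immunolabeled for phospho-histone H2A.x with Hoechst 33342 and imaged by HCS fluorescence; bidirectional fit versus DMSO.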

[3] = APR_HepG2_MitoMembPot_72hr: Apredica 72-hour HepG2 Assay for Mitochondrial Membrane Potential (AID 2282917); conditions: imaging, actives raise or lower the signal
Method in brief: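 HepG2 cells exposed 72 h to compounds at 0.39–200 uM (0.5% v/v DMSO, duplicates); MitoTracker Red CMXRos 250 nM loaded 30 min before 3.7% formaldehyde fixation, imaged by HCS fluorescence. Bidirectional fit versus DMSO.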

[4] = APR_HepG2_MicrotubuleCSK_72hr: Apredica 72-hour HepG2 Assay for Microtubule CSK Stabilty (AID 2282919); conditions: HepG2 microtubule cytoskeleton, high-content imaging, actives raise or lower the signal
Method in brief: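 HepG2 human liver cells were dosed for 72 h at ten concentrations from 0.39 to 200 uM in duplicate (0.5% v/v DMSO final). Fixed, permeabilized cells were immunostained for alpha-tubulin (Cy5) with a Hoechst counterstain and imaged at 20x.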

[5] = APR_HepG2_P-H2AX_24hr: Apredica 24-hour HepG2 Assay for H2AX Phosphorylation (AID 2282920); conditions: high-content imaging, actives raise or lower the signal
Method in brief: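 HepG2 cells dosed 24 h at 0.39–200 uM (10 points, duplicate, 0.5% DMSO final). Formaldehyde-fixed and permeabilized, then immunostained for phospho-H2A.x with Hoechst. Fluorescence quantified by high-content imaging, fitted bidirectionally versus DMSO.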

[6] = APR_HepG2_StressKinase_72hr: Apredica 72-hour HepG2 Assay for Stress Kinase (AID 2282921); conditions: HepG2 stress kinase (phospho-c-Jun) imaging, actives raise or lower the signal
Method in brief: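 Cells were exposed for 72 h to ten concentrations (0.39–200 uM, duplicate) at 0.5% v/v DMSO final, then fixed with 3.7% formaldehyde, permeabilized and immunostained for phospho-c-Jun (Cy3 secondary) with Hoechst nuclear counterstain.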

[7] = APR_HepG2_StressKinase_24hr: Apredica 24-hour HepG2 Assay for Stress Kinase (AID 2282922); conditions: HepG2 stress kinase (phospho-c-Jun) imaging, actives raise or lower the signal
Method in brief: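 HepG2 cells exposed 24 hr to compound at 0.39–200 uM (10 concentrations, duplicate), 0.5% v/v DMSO final. Fixed in 3.7% formaldehyde, permeabilized with Triton X-100, immunolabeled for phospho-c-Jun with Hoechst 33342; HCS fluorescence imaging, bidirectional fit versus DMSO.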

[8] = APR_HepG2_p53Act_72hr: Apredica 72-hour HepG2 Assay for p53 Activation (AID 2282923); conditions: high-content imaging, actives raise or lower the signal;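 further: average cellular p53 protein immunofluorescence intensity in HepG2 cells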
Method in brief: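 Cells were dosed for 72 hr with compounds at 0.39–200 uM in duplicate (final DMSO 0.5% v/v), then fixed in 3.7% formaldehyde, permeabilized with Triton X-100 and immunostained for p53 (Cy5) with Hoechst 33342 nuclear counterstain.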

[9] = APR_HepG2_MitoMass_72hr: Apredica 72-hour HepG2 Assay for Mitochondrial Mass (AID 2282924); conditions: high-content imaging, actives raise or lower the signal;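 further: MitoTracker Red CMXRos stain intensity per cell imaged as mitochondrial mass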
Method in brief: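 HepG2 cells were exposed for 72 hr to compounds at 0.39–200 uM (ten concentrations, duplicate, 0.5% v/v DMSO final). Live cells were stained with 250 nM MitoTracker Red CMXRos for 30 min, then fixed in 3.7% formaldehyde and imaged by HCS fluorescence.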

[10] = APR_HepG2_NuclearSize_72hr: Apredica 72-hour HepG2 Assay for Nuclear Size (AID 2282925); conditions: high-content imaging, actives raise or lower the signal
Method in brief: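 HepG2 cells were exposed to compounds at ten concentrations from 0.39 to 200 uM (duplicate, 0.5% DMSO final) for 72 hr. After fixation in 3.7% formaldehyde, nuclei were stained with Hoechst 33342 (2 ug/mL) and imaged at 20x.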

[11] = biological target: CCAAT/enhancer-binding protein beta (Homo sapiens) (UniProt P17676); test: ATG_C_EBP_CIS: Attagene CIS-FACTORIAL HepG2 Assay for human CCAAT/Enhancer Binding Protein (C/EBP) beta (AID 2282927); conditions: HepG2 Attagene cis-factorial transcription factor reporter; actives raise or lower the signal
Chain of CCAAT/enhancer-binding protein beta (Homo sapiens) (P17676 whole entry, looked up): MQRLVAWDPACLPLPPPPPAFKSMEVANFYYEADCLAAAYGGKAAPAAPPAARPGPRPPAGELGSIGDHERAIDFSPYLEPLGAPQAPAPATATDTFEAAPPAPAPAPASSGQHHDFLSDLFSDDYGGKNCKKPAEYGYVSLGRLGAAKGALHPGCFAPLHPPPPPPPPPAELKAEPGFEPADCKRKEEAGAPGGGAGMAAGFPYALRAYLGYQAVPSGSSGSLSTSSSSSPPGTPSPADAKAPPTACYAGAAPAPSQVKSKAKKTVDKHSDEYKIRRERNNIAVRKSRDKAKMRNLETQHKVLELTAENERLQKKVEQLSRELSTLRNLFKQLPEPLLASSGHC
Method in brief: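 RT-PCR/capillary electrophoresis fluorescence of reporter mRNA, 24 h post-dose, in HepG2 cells carrying transfected cis-promoter reporter units. Bidirectional curve fitting against DMSO baseline captures gain or loss of signal.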

[12] = ATG_CMV_CIS: Attagene CIS-FACTORIAL HepG2 Assay for human CMV (Internal Marker) (AID 2282928); conditions: HepG2 CMV promoter reporter, transcription factor profiling; actives raise or lower the signal;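 further: endpoint acts as a background internal control marker rather than a target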
Method in brief: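 HepG2 cells transiently transfected with multiple cis-regulated reporter units; 24 h compound exposure. Reporter mRNA quantified by RT-PCR, 6-FAM primer-extension labeling, HpaI digestion and capillary electrophoresis; bidirectional fitting against DMSO baseline.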

[13] = ATG_DR4_LXR_CIS: Attagene CIS-FACTORIAL HepG2 Assay for human Liver X Receptor (LXR), DR4 submotif (AID 2282929); conditions: HepG2 Attagene DR4 cis-reporter, mRNA transcription; actives raise or lower the signal
Method in brief: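 HepG2 cells were transiently transfected with multiple cis-regulated reporter units and dosed for 24 hours. The DR4 reporter mRNA was quantified by RT-PCR, 6-FAM labelling and capillary electrophoresis. Bidirectional fits used DMSO as baseline.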

[14] = biological target: Aryl hydrocarbon receptor (Homo sapiens) (UniProt P35869); test: ATG_Ahr_CIS: Attagene CIS-FACTORIAL HepG2 Assay for human Aryl Hydrocarbon Receptor (Ahr) (AID 2282930); conditions: HepG2 AhR cis-factorial reporter transcription; actives raise or lower the signal
Chain of Aryl hydrocarbon receptor (Homo sapiens) (P35869 whole entry, looked up): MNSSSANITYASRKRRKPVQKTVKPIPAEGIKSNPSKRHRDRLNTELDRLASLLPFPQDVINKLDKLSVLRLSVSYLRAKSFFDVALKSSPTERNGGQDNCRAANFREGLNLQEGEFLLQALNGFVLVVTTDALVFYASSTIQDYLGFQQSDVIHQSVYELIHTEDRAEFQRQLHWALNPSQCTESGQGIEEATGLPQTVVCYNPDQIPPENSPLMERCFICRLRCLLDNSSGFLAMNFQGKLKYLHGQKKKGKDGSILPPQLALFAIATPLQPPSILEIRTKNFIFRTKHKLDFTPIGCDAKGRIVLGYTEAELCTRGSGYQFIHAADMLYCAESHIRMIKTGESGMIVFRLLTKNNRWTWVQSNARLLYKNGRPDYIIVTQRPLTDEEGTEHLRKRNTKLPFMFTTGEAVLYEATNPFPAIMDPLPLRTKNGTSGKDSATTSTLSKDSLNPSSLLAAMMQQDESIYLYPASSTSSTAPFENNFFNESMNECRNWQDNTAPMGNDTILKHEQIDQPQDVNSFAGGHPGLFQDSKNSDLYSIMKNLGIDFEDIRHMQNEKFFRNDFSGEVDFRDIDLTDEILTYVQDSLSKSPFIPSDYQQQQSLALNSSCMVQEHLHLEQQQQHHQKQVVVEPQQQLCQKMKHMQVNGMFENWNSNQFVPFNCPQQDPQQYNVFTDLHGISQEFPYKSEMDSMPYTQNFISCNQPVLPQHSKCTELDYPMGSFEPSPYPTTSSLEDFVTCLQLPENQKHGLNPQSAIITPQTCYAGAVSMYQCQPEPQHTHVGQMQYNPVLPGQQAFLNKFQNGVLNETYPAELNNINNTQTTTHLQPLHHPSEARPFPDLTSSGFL
Method in brief: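 HepG2 cells transiently transfected with cis-element-driven multiplexed reporter transcription units; endogenous transcription factor activity measured as reporter mRNA 24 h after dosing. RT-PCR, 6-FAM labelling, HpaI digestion, capillary electrophoresis; bidirectional fitting versus DMSO baseline.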

[15] = ATG_AP_1_CIS: Attagene CIS-FACTORIAL HepG2 Assay for human Activator Protein 1 (AP-1) (AID 2282931); conditions: HepG2 Attagene cis-factorial AP-1 reporter mRNA; actives raise or lower the signal
Method in brief: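 HepG2 cells transiently transfected with cis-element-driven reporter transcription units, dosed for 24 hours. Reporter mRNA measured by RT-PCR, 6-FAM labelling, HpaI digestion and capillary electrophoresis. Bidirectional fitting against DMSO baseline.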

[16] = ATG_AP_2_CIS: Attagene CIS-FACTORIAL HepG2 Assay for human Activator Protein 2 (AP-2) (AID 2282932); conditions: HepG2 AP-2 cis-reporter, Attagene transcription factor profiling; actives raise or lower the signal
Method in brief: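 HepG2 cells were transiently transfected with multiple cis-promoter reporter transcription units and dosed for 24 h. Reporter mRNA was measured by RT-PCR with capillary electrophoresis fluorescence; bidirectional fits relative to DMSO baseline.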

[17] = ATG_BRE_CIS: Attagene CIS-FACTORIAL HepG2 Assay for human Bone Morphogenetic Protein (BMP) Response Element (BRE) (AID 2282933); conditions: HepG2 BMP response element reporter, Attagene transcription factor profiling; actives raise or lower the signal
Method in brief: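 Gain- or loss-of-signal was derived by bidirectional fitting against DMSO controls. The signal came from reporter mRNA, measured by RT-PCR and capillary electrophoresis, in HepG2 cells transiently carrying multiple reporter units and dosed for 24 h.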

[18] = biological target: Retinoic acid receptor alpha (Homo sapiens) (UniProt P10276); test: ATG_DR5_RAR_CIS: Attagene CIS-FACTORIAL HepG2 Assay for human Retinoic Acid Receptor Alpha (RARE), DR5 submotif (AID 2282934); conditions: HepG2 Attagene cis-factorial RARE DR5 reporter, mRNA; actives raise or lower the signal
Chain of Retinoic acid receptor alpha (Homo sapiens) (P10276 whole entry, looked up): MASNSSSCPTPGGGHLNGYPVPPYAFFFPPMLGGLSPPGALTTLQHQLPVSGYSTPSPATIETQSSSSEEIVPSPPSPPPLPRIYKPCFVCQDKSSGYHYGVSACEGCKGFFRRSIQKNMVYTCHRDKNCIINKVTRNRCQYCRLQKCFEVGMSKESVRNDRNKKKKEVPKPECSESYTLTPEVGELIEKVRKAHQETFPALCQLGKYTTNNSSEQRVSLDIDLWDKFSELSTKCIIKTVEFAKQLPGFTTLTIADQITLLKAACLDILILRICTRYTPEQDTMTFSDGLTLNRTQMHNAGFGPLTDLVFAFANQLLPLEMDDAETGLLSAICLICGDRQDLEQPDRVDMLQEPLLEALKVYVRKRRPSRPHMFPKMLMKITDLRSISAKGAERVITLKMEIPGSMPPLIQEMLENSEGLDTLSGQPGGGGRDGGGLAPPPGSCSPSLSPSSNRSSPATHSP
Method in brief: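 HepG2 cells transiently transfected with multiplexed reporter units under cis (DR5 RARE) promoters, so endogenous transcription factor activity is measured. After 24 h compound exposure, reporter mRNA is quantified by RT-PCR with fluorescent labelling and capillary electrophoresis; bidirectional fitting versus DMSO.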

[19] = APR_HepG2_MitoticArrest_72hr: Apredica 72-hour HepG2 Assay for Mitotic Arrest (AID 2282918); conditions: high-content imaging, actives raise or lower the signal
Method in brief: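 HepG2 cells treated 72 h at 0.39–200 uM, 0.5% DMSO final; formaldehyde-fixed, stained with Hoechst 33342 and phospho-histone H3 antibody, imaged by high-content fluorescence; bidirectional fit versus DMSO.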

[20] = ATG_CRE_CIS: Attagene CIS-FACTORIAL HepG2 Assay for human cAMP Responsive Element (CRE) binding protein 3 (AID 2282926); conditions: HepG2 CRE cis-reporter, Attagene multiplexed mRNA; actives raise or lower the signal
Method in brief: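 HepG2 cells transiently transfected with cis-element-driven multiple reporter transcription units; CRE reporter mRNA measured 24 h after dosing by RT-PCR, 6-FAM labelling, HpaI digestion and capillary electrophoresis. Bidirectional fit versus DMSO baseline.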

Measured: AC50

CCOC(=O)[C@H](C)Oc1ccc(Oc2nc3ccc(Cl)cc3o2)cc1
active: [1] 117 µM
not listed: [19] | [20]
inactive: all other assays above

CCSC(=O)N(CC(C)C)CC(C)C
not listed: [6] | [15]
inactive: all other assays above

C#CCOC(=O)[C@@H](C)Oc1ccc(Oc2ncc(Cl)cc2F)cc1
not listed: [6] | [15] | [17] | [20]
inactive: all other assays above

c1ccc2[nH]c(-c3cscn3)nc2c1
active: [13] 32.1 µM
inactive: [1] | [2] | [3] | [19] | [4] | [5] | [7] | [9] | [10] | [11] | [12] | [13] | [15] | [16] | [18]

CCCCCOC(=O)COc1cc(N2C(=O)C3=C(CCCC3)C2=O)c(F)cc1Cl
active: [1] 105 µM | [5] 119 µM | [13] 32.6 µM
not listed: [6] | [8] | [15] | [17] | [20]
inactive: all other assays above

S=C(S)NCCNC(=S)S.[Mn+2].[S-]C([S-])=NCCN=C([S-])[S-].[Zn+2]
active: [1] 46.5 µM [middle of 5 runs] | [2] 50 µM [middle of 6 runs] | [5] 50 µM [middle of 7 runs] | [7] 40.9 µM and 82.9 µM | [9] 31.4 µM and 52.5 µM and 169 µM | [10] 80.6 µM | [12] 231 nM and 1.21 µM and 343 nM | [13] 8.2 µM and 50 µM and 67.7 µM | [14] 20.7 µM [middle of 4 runs] | [16] 4.93 µM
inactive: [1] | [2] | [3] | [4] | [7] | [9] | [10] | [11] | [12] | [13] | [14] | [16] | [17]

CCCCCCC(C)OC(=O)COc1nc(F)c(Cl)c(N)c1Cl (configuration not stated)
active: [4] 106 µM
not listed: [6] | [14] | [17] | [18] | [20]
inactive: all other assays above

CC(=O)S[C@@H]1CC2=CC(=O)CC[C@]2(C)[C@H]2CC[C@@]3(C)[C@@H](CC[C@@]34CCC(=O)O4)[C@H]12
inactive: [4] | [10] | [11] | [12] | [13] | [14] | [15] | [16]
active: [1] 39.3 µM | [2] 35 µM | [3] 100 µM | [19] 53.6 µM | [5] 46.4 µM | [6] 49.3 µM | [7] 48.6 µM | [8] 40.3 µM | [9] 96.8 µM | [12] 26.1 µM and 3.77 µM and 12.1 µM | [13] 10.6 µM and 12.5 µM and 11.8 µM

CCCCOCCOCCOCc1cc2c(cc1CCC)OCO2
active: [1] 85.8 µM | [4] 78.1 µM | [12] 24.3 µM | [13] 89.8 µM
not listed: [8] | [15] | [17] | [20]
inactive: all other assays above

CC(C)(c1ccc(O)cc1)c1ccc(O)cc1
active: [1] 109 µM [middle of 4 runs] | [2] 114 µM and 105 µM | [3] 101 µM and 81.5 µM and 107 µM | [5] 170 µM and 110 µM | [9] 122 µM | [11] 33.4 µM | [12] 50 µM [middle of 6 runs] | [14] 26.9 µM and 49.5 µM and 23.6 µM | [16] 121 µM and 148 µM and 101 µM | [17] 155 µM
inactive: [2] | [3] | [4] | [5] | [7] | [8] | [9] | [10] | [11] | [12] | [13] | [14] | [16] | [17] | [18]

C#C[C@]1(O)CC[C@H]2[C@@H]3CCC4=CC(=O)CC[C@@H]4[C@H]3CC[C@@]21CC
not listed: [18] | [19] | [20]
inactive: all other assays above

CSC(=O)c1cccc2nnsc12
not listed: [17] | [20]
inactive: all other assays above

CCCN(CCC)C(=O)SCC
not listed: [6] | [17] | [18] | [20]
inactive: all other assays above
